Inconclusive results are not listed. Some compounds were tested as several samples or in several runs, with calls that do not always agree. Active and inactive are the calls of the source. The call rests on the fitted dose curve; in most records, active means well fitted inhibition curve with a large enough effect; inconclusive means small, poorly fitted or top-dose-only effect; inactive means flat fitted curve, though single readings scatter.
Assays:
Dd2 = assay: qHTS profiling for inhibitors of Plasmodium falciparum proliferation (AID 504749); conditions: P. falciparum in erythrocytes, SYBR Green DNA, 72 h; series mostly up to 28.7 µM
In short: (§1)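 Each compound contacts P. falciparum-infected red blood cells for 72 h at 37 C; lysis buffer (Tris, EDTA, saponin, Triton X, SYBR Green I) is added and fluorescence measured next morning; values normalized to controls.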

ECU = assay: as above; conditions: P. falciparum in erythrocytes, SYBR Green DNA, 72 h; series mostly up to 28.7 µM
In short: as §1

FAB9 = assay: as above; conditions: P. falciparum in erythrocytes, SYBR Green DNA, 72 h; series mostly up to 28.7 µM
In short: as §1

GB4 = assay: as above; conditions: P. falciparum in erythrocytes, SYBR Green DNA, 72 h; series mostly up to 28.7 µM
In short: as §1

HB3 = assay: as above; conditions: P. falciparum in erythrocytes, SYBR Green DNA, 72 h; series mostly up to 28.7 µM
In short: as §1

ICS = assay: as above; conditions: P. falciparum in erythrocytes, SYBR Green DNA, 72 h; series mostly up to 28.7 µM
In short: as §1

N140 = assay: as above; conditions: P. falciparum in erythrocytes, SYBR Green DNA, 72 h; series mostly up to 28.7 µM
In short: as §1

P93_24 = assay: as above; conditions: P. falciparum in erythrocytes, SYBR Green DNA, 72 h; series mostly up to 28.7 µM
In short: as §1

P94_40 = assay: as above; conditions: P. falciparum in erythrocytes, SYBR Green DNA, 72 h; series mostly up to 28.7 µM
In short: as §1

PAD = assay: as above; conditions: P. falciparum in erythrocytes, SYBR Green DNA, 72 h; series mostly up to 28.7 µM
In short: as §1

PC26 = assay: as above; conditions: P. falciparum in erythrocytes, SYBR Green DNA, 72 h; series mostly up to 28.7 µM
In short: as §1

PC49 = assay: as above; conditions: P. falciparum in erythrocytes, SYBR Green DNA, 72 h; series mostly up to 28.7 µM
In short: as §1

SC27B = assay: as above; conditions: P. falciparum in erythrocytes, SYBR Green DNA, 72 h; series mostly up to 28.7 µM
In short: as §1

TAB109 = assay: as above; conditions: P. falciparum in erythrocytes, SYBR Green DNA, 72 h; series mostly up to 28.7 µM
In short: as §1

TAB113 = assay: as above; conditions: P. falciparum in erythrocytes, SYBR Green DNA, 72 h; series mostly up to 28.7 µM
In short: as §1

TAB165 = assay: as above; conditions: P. falciparum in erythrocytes, SYBR Green DNA, 72 h; series mostly up to 28.7 µM
In short: as §1

W2 = assay: as above; conditions: P. falciparum in erythrocytes, SYBR Green DNA, 72 h; series mostly up to 28.7 µM
In short: as §1

CRL-7250 = normal cell line; assay: Cytotoxic Profiling of Annotated Libraries Using Quantitative High-Throughput Screening (AID 1296008); conditions: Five cell lines viability, CellTiter-Glo ATP luminescence, 48-72 h; max response: active compounds read low; on max response: on the % scale 0 is the no-effect control and ±100 the full control effect
In short: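 Cells exposed to compounds for 48 or 72 hr at 37 degrees Celsius. Viability read as ATP-coupled luminescence with CellTiter-Glo after 10 min at room temperature.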

JCK = assay: qHTS profiling for inhibitors of Plasmodium falciparum proliferation (AID 504749); conditions: P. falciparum in erythrocytes, SYBR Green DNA, 72 h; series mostly up to 28.7 µM
In short: as §1

PC15 = assay: as above; conditions: P. falciparum in erythrocytes, SYBR Green DNA, 72 h; series mostly up to 28.7 µM
In short: as §1
Further: nearly all actives have a fitted effect of over 60% in size.
Potency means the concentration at half of the fitted maximal effect.

Nc1ccn([C@@H]2O[C@H](CO)[C@H](O)C2(F)F)c(=O)n1
active: Potency (Dd2) 1.78 µM | Potency (ECU) 5.01 µM | Potency (FAB9) 1.41 µM | Potency (GB4) 0.953 µM | Potency (HB3) 3.98 µM | Potency (ICS) 3.98 µM | Potency (N140) 1.12 µM | Potency (P93_24) 0.316 µM | Potency (P94_40) 0.316 µM | Potency (PAD) 0.708 µM | Potency (PC26) 4.78 µM | Potency (PC49) 0.708 µM | Potency (SC27B) 3.98 µM | Potency (TAB109) 5.01 µM | Potency (TAB113) 3.98 µM | Potency (TAB165) 3.98 µM | Potency (W2) 0.19 µM

CC1(O)CC(c2nc(-c3ccc4ccc(-c5ccccc5)nc4c3)c3c(N)nccn23)C1 (configuration not stated)
active: Potency (CRL-7250) 11.8 µM
inactive: max response (CRL-7250) -9.35%

CNC(=O)c1ccc(N2C(=S)N(c3cnc(C#N)c(C(F)(F)F)c3)C(=O)C23CCC3)cc1F
inactive: max response (CRL-7250) -2.94% | outcome (CRL-7250)

CNC(=O)c1ccc(-c2cnc3ncc(Cc4ccc5ncccc5c4)n3n2)cc1F
inactive: max response (CRL-7250) -2.64% | outcome (CRL-7250)

Cn1c(CNc2ccc(C(=N)N)cc2)nc2cc(C(=O)N(CCC(=O)O)c3ccccn3)ccc21
active: Potency (CRL-7250) 7.24 µM
inactive: max response (CRL-7250) -5.55%

Cc1ccc(NC(=O)C2(c3ccc4c(c3)OC(F)(F)O4)CC2)nc1-c1cccc(C(=O)O)c1
active: Potency (CRL-7250) 0.187 µM
inactive: max response (CRL-7250) -5.91%

COC(=O)C1=C(C)NC(C)=C(C(=O)OCCN2CCN(C(c3ccccc3)c3ccccc3)CC2)C1c1cccc([N+](=O)[O-])c1 (configuration not stated)
active: Potency (Dd2) 1.58 µM | Potency (ECU) 2.51 µM | Potency (FAB9) 7.08 µM | Potency (GB4) 2.69 µM | Potency (HB3) 3.16 µM | Potency (ICS) 1 µM | Potency (JCK) 12.6 µM | Potency (N140) 1.58 µM | Potency (P93_24) 2.82 µM | Potency (P94_40) 2 µM | Potency (PAD) 3.16 µM | Potency (PC15) 10 µM | Potency (PC26) 1.9 µM | Potency (PC49) 5.01 µM | Potency (SC27B) 2.24 µM | Potency (TAB109) 3.55 µM | Potency (TAB113) 2 µM | Potency (TAB165) 2.24 µM | Potency (W2) 1.35 µM

Cc1c(C)n(Cc2ccc(-c3ccccc3C(=O)O)cc2)c2ccc(C(=O)N[C@@H](C)c3ccc([N+](=O)[O-])cc3)cc12
inactive: max response (CRL-7250) 0.704% | outcome (CRL-7250)

CCOc1ccccc1OCCNC(C)Cc1ccc(OC)c(S(N)(=O)=O)c1 (configuration not stated)
inactive: max response (CRL-7250) 3.17% | outcome (CRL-7250)

CC=CC1=C(C(=O)O)N2C(=O)[C@H](NC(=O)[C@H](N)c3ccc(O)cc3)[C@@H]2SC1
inactive: Potency (Dd2) | Potency (ECU) | Potency (FAB9) | Potency (GB4) | Potency (HB3) | Potency (ICS) | Potency (JCK) | Potency (N140) | Potency (P93_24) | Potency (P94_40) | Potency (PAD) | Potency (PC15) | Potency (PC26) | Potency (PC49) | Potency (SC27B) | Potency (TAB109) | Potency (TAB113) | Potency (TAB165) | Potency (W2) | max response (CRL-7250) 1.71%

O=C(CCCCCCC(=O)Nc1ccc([C@H]2O[C@@H](CSc3nc(-c4ccccc4)c(-c4ccccc4)o3)C[C@@H](c3ccc(CO)cc3)O2)cc1)NO
inactive: max response (CRL-7250) -17.1%
active: Potency (CRL-7250) 18.7 µM

CN(C)CC(C)(C)CNc1nn2c(-c3ccccc3)nnc2cc1C1CCC1
inactive: max response (CRL-7250) -13.8% | outcome (CRL-7250)

O=C(O)CO.[NH2-].[NH2-].[Pt+2]
inactive: Potency (Dd2) | Potency (ECU) | Potency (FAB9) | Potency (GB4) | Potency (HB3) | Potency (JCK) | Potency (N140) | Potency (P93_24) | Potency (P94_40) | Potency (PAD) | Potency (PC15) | Potency (PC26) | Potency (PC49) | Potency (SC27B) | Potency (TAB109) | Potency (TAB113) | Potency (TAB165) | Potency (W2)

CN1c2cc(O)c(N=NC(N)=O)cc2CC1S(=O)(=O)O (configuration not stated)
inactive: Potency (Dd2) | Potency (ECU) | Potency (FAB9) | Potency (GB4) | Potency (HB3) | Potency (ICS) | Potency (JCK) | Potency (N140) | Potency (P93_24) | Potency (P94_40) | Potency (PAD) | Potency (PC15) | Potency (PC26) | Potency (PC49) | Potency (SC27B) | Potency (TAB109) | Potency (TAB113) | Potency (TAB165) | Potency (W2) | outcome (CRL-7250)

COc1c(N2C[C@@H]3CCCN[C@H]3C2)c(F)cc2c(=O)c(C(=O)O)cn(C3CC3)c12
inactive: Potency (Dd2) | Potency (ECU) | Potency (FAB9) | Potency (HB3) | Potency (ICS) | Potency (N140) | Potency (P94_40) | Potency (PAD) | Potency (PC15) | Potency (PC26) | Potency (PC49) | Potency (SC27B) | Potency (TAB113) | Potency (TAB165) | Potency (W2)

From PubChem BioAssay (NCATS)
